Laboratory results: article PMC7862700, “An all-to-all approach to the identification of sequence-specific readers for epigenetic DNA modifications on cytosine”

Experiments:
Test in all cases: DAPPL (digital affinity profiling via proximity ligation, sequencing); 10 mM Tris-HCl pH 7.5, 50 mM NaCl, 1 mM DTT, 4% glycerol, room temperature, 30 min; GST-TFs on glutathione beads, 16-mer random dsDNA library, 0.1% formaldehyde crosslink after washing; high values mean tight binding
Settings in all cases: protein: recombinant; tags: N-terminal GST; dsDNA, one strand shown
ELK1 = biological target: T1, ELK1 (Homo sapiens, UniProt P19419 1-428)
T1 sequence: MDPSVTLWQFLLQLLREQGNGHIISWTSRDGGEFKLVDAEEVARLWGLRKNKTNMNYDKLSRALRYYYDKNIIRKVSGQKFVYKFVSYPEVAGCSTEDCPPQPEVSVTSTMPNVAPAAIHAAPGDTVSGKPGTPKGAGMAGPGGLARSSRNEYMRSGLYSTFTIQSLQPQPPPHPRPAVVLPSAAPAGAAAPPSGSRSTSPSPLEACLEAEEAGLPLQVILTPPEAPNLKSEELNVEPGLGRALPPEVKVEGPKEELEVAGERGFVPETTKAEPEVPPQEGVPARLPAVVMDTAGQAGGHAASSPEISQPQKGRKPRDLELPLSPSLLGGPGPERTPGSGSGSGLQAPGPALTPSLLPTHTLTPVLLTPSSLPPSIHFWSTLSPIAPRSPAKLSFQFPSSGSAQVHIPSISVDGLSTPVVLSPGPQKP
Outline: (§1)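 GST fusions of human transcription factors were expressed in yeast and captured with glutathione beads. Once given DNA barcodes and pooled alongside a tag-only sample, they were incubated for 30 min at room temperature with 200 nmole of a random double-stranded 16-mer DNA library in Tris/NaCl/DTT/glycerol buffer, then washed, crosslinked (0.1% formaldehyde), proximity-ligated, PCR-amplified and sequenced on an Illumina NextSeq500. The binding signal of each hexamer is its read frequency for a factor divided by its frequency for the tag-only sample.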

GABPA = biological target: T2, GABPA (Homo sapiens, UniProt Q06546 1-454)
T2 sequence: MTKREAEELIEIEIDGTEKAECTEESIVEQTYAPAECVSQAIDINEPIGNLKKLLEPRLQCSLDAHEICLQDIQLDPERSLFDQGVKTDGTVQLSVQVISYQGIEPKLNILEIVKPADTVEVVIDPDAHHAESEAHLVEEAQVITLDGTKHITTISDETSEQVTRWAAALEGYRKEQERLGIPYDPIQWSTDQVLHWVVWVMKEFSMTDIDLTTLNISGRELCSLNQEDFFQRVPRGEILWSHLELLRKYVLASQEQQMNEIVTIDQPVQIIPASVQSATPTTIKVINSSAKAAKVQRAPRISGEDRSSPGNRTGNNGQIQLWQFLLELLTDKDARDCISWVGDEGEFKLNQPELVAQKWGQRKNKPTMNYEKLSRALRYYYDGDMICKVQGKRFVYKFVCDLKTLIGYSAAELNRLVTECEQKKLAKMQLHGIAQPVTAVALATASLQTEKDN
Outline: as §1

ERG = biological target: T3, ERG (Homo sapiens, UniProt P11308 1-479)
T3 sequence: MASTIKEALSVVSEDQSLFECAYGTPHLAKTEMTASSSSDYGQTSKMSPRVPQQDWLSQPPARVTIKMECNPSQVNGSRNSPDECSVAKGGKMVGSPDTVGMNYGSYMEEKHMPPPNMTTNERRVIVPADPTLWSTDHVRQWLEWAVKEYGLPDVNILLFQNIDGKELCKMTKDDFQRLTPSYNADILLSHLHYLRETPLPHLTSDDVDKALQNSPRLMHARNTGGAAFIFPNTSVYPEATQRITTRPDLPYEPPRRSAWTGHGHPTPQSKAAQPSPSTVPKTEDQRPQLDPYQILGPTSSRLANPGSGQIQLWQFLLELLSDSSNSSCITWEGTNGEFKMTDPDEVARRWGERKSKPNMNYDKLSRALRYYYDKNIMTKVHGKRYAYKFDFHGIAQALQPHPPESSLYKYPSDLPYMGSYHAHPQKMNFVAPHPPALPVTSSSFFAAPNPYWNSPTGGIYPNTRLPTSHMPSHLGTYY
Outline: as §1

ELF1 = ELF1 (Homo sapiens, UniProt P32519 1-619)
Sequence of ELF1 (P32519 whole entry): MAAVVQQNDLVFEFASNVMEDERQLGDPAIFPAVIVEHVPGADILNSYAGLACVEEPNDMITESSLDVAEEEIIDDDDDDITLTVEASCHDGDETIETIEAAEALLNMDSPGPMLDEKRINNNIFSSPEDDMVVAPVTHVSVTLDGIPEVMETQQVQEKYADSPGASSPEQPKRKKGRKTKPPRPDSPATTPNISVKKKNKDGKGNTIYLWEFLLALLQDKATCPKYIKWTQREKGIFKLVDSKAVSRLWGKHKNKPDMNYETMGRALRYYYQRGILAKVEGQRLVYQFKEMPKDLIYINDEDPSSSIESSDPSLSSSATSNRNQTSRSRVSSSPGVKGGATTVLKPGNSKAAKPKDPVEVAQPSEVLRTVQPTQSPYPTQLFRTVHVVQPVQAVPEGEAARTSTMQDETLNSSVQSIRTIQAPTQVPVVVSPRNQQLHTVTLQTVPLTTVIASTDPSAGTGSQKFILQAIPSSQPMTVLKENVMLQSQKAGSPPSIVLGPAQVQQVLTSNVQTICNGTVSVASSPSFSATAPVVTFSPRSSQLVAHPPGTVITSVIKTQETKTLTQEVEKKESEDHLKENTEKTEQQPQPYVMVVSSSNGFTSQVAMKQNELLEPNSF
Outline: as §1

EHF = biological target: T4, EHF (Homo sapiens, UniProt Q9NZC4 1-300)
T4 sequence: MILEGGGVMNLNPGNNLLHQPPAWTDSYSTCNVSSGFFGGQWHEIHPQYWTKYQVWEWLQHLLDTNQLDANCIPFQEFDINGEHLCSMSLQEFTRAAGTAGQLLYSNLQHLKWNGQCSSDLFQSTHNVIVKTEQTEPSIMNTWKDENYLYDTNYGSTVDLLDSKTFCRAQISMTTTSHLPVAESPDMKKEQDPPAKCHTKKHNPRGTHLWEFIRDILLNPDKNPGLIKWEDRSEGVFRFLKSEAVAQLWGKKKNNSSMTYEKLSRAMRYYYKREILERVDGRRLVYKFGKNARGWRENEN
Outline: as §1

SPIB = SPIB (Homo sapiens, UniProt Q01892 1-262)
Sequence of SPIB (Q01892 whole entry): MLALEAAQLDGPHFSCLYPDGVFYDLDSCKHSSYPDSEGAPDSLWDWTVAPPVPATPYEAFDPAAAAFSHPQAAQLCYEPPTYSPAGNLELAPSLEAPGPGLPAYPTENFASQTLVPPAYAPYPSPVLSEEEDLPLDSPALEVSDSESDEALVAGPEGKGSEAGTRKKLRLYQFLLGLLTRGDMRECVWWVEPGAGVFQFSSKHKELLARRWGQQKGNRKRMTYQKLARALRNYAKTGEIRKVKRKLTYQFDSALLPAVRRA
Outline: as §1

ELK3 = biological target: T5, ELK3 (Homo sapiens, UniProt P41970 1-407)
T5 sequence: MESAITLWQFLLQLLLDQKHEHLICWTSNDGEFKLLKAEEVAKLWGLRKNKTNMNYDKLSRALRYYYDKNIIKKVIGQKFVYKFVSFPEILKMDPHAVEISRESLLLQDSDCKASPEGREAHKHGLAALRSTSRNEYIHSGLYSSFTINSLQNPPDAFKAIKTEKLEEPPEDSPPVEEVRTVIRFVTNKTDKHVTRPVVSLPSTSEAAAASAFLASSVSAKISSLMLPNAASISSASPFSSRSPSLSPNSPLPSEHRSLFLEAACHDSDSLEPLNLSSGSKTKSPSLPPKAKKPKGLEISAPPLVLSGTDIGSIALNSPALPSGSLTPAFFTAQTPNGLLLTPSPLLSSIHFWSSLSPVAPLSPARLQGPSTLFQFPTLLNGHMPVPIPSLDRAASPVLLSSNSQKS
Outline: as §1

FEV = biological target: T6, FEV (Homo sapiens, UniProt Q99581 1-238)
T6 sequence: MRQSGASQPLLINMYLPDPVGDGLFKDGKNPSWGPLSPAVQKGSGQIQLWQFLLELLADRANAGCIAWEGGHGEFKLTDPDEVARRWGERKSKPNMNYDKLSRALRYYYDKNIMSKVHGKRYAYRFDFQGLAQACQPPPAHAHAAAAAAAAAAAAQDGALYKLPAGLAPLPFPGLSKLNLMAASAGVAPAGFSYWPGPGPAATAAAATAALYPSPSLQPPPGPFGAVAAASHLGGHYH
Outline: as §1

ETV5 = ETV5 (Homo sapiens, UniProt P41161 1-510)
Sequence of ETV5 (P41161 whole entry): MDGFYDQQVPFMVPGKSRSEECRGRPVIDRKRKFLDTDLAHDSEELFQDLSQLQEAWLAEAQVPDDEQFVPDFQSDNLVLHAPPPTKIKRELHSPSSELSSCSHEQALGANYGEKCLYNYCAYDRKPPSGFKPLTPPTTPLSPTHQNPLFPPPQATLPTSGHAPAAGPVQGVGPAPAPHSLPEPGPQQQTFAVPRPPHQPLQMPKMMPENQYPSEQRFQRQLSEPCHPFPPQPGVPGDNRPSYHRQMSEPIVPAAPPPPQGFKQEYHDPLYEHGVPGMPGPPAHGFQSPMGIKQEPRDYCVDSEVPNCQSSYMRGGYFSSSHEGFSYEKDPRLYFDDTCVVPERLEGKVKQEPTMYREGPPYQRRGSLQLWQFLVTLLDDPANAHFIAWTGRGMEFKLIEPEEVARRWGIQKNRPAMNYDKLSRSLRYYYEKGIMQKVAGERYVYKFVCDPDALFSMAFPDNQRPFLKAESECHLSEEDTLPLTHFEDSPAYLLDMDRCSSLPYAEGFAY
Outline: as §1

ELF4 = ELF4 (Homo sapiens, UniProt Q99607 1-663)
Sequence of ELF4 (Q99607 whole entry): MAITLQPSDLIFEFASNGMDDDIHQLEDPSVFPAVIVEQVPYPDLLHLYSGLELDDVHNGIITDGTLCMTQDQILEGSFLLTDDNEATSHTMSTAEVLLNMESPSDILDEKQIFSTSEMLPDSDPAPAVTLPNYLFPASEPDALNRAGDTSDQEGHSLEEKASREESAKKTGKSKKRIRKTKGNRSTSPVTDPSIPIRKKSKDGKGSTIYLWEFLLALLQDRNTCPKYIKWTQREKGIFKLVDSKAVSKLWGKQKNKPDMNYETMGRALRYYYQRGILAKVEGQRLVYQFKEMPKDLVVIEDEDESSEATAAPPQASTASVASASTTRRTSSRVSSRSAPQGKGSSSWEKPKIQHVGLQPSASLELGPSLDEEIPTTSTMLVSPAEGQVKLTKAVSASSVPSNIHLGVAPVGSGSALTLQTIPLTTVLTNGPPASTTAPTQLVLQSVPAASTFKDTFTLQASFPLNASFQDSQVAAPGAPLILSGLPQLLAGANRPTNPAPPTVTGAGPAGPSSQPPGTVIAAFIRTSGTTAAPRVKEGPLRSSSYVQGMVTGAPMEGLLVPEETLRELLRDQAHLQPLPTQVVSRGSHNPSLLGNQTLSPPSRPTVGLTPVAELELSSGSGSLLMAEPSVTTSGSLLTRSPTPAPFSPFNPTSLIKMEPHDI
Outline: as §1

ELK4 = biological target: T7, ELK4 (Homo sapiens, UniProt P28324-2 1-405)
T7 sequence: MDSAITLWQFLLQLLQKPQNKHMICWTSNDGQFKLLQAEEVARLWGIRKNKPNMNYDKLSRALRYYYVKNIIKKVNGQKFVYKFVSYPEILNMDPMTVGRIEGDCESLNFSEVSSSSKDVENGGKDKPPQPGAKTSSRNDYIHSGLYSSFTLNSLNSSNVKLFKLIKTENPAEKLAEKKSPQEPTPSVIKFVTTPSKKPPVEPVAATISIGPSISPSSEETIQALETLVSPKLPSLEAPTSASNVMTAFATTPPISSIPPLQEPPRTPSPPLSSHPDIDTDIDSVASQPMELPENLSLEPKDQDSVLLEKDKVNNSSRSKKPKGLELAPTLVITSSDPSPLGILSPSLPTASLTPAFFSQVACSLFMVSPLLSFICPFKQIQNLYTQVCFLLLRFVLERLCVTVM
Outline: as §1

ELF3 = biological target: T8, ELF3 (Homo sapiens, UniProt P78545 1-371)
T8 sequence: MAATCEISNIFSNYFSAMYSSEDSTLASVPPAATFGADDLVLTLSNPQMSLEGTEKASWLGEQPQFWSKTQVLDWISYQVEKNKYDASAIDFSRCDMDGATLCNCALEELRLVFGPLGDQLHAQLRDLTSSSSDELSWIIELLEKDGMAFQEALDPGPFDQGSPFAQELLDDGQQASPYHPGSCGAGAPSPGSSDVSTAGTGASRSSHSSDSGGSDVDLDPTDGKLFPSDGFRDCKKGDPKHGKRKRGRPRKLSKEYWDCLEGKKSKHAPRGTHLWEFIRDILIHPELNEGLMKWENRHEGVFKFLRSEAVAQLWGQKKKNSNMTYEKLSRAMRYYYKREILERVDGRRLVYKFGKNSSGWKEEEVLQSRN
Outline: as §1

ETV1 = ETV1 (Homo sapiens, UniProt P50549 1-477)
Sequence of ETV1 (P50549 whole entry): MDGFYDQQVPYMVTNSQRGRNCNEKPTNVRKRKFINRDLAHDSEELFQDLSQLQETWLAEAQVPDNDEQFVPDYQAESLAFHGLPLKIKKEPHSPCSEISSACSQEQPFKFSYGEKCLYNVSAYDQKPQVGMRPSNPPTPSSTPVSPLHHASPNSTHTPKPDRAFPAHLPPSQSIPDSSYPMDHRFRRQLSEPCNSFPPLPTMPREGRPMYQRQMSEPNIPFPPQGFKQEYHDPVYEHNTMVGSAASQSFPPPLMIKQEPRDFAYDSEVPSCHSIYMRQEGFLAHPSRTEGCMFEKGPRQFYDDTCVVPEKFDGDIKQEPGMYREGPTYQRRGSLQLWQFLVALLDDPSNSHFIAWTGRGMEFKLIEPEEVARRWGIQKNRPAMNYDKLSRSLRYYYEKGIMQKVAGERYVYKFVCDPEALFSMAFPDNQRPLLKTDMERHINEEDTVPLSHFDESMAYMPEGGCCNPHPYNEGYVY
Outline: as §1

ERF = biological target: T9, ERF (Homo sapiens, UniProt P50548 1-548)
T9 sequence: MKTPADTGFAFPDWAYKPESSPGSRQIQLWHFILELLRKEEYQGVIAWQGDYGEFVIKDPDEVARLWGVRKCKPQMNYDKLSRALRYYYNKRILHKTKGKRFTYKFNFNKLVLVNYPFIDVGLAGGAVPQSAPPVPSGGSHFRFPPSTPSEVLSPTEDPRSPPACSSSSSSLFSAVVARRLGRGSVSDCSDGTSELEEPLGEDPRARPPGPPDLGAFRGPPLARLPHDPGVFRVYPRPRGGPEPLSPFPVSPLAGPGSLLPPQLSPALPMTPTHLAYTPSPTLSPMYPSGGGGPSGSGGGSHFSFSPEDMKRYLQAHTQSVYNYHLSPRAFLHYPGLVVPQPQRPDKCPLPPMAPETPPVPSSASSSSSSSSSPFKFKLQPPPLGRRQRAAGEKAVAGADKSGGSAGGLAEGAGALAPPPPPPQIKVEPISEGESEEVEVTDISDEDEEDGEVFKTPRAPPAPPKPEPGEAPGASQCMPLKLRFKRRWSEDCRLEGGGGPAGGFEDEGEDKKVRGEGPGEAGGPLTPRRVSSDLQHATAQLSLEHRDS
Outline: as §1

ETV3L = biological target: T10, ETV3L (Homo sapiens, UniProt Q6ZN32 1-361)
T10 sequence: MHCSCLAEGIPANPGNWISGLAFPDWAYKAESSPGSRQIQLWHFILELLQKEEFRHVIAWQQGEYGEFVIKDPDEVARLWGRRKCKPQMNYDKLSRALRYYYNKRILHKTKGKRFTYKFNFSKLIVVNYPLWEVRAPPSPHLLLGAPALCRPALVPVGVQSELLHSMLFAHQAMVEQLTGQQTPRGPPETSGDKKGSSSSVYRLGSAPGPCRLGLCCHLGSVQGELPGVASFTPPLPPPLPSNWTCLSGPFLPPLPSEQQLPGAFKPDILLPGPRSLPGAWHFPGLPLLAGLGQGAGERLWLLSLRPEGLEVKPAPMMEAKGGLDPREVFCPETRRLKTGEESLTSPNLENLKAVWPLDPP
Outline: as §1

ETS2 = biological target: T11, ETS2 (Homo sapiens, UniProt P15036 1-469)
T11 sequence: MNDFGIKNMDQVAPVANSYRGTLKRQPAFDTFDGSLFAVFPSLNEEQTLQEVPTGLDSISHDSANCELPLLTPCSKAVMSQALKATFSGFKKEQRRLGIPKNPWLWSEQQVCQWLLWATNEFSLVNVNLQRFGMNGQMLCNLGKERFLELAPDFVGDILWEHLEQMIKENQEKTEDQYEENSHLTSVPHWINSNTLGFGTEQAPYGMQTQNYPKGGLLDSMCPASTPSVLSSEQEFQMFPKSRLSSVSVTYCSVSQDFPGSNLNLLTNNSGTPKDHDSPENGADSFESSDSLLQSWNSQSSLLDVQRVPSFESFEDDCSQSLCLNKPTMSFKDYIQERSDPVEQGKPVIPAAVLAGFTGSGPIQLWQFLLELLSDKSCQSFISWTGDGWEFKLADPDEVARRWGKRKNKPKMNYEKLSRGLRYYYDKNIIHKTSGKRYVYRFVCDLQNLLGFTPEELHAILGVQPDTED
Outline: as §1

SPDEF = biological target: T12, SPDEF (Homo sapiens, UniProt O95238 1-335)
T12 sequence: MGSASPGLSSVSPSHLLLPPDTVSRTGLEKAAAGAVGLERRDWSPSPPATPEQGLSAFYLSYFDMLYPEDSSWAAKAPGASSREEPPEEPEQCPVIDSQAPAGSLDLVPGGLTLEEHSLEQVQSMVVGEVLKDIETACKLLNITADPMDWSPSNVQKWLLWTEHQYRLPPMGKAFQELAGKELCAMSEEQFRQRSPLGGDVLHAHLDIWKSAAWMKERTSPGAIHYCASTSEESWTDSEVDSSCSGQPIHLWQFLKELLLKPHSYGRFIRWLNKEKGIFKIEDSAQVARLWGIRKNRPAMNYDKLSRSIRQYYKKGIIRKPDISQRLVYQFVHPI
Outline: as §1

ETV3 = biological target: T13, ETV3 (Homo sapiens, UniProt P41162-2 1-143)
T13 sequence: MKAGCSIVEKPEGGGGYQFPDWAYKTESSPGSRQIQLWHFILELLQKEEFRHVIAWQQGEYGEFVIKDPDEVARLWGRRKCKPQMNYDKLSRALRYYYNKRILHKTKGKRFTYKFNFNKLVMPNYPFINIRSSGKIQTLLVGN
Outline: as §1

ETV6 = ETV6 (Homo sapiens, UniProt P41212 1-452)
Sequence of ETV6 (P41212 whole entry): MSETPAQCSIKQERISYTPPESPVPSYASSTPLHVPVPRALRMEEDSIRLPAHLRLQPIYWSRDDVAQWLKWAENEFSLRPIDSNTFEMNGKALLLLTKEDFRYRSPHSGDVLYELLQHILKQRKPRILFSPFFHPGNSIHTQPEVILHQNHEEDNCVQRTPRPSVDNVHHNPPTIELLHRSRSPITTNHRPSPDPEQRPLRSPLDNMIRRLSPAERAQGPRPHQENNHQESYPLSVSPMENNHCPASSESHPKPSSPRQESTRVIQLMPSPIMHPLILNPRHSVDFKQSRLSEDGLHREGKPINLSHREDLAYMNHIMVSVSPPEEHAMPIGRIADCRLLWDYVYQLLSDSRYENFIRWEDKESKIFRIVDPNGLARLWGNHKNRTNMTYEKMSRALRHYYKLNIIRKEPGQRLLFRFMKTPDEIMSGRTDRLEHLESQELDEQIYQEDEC
Outline: as §1

For CACCGG, the binding signal (ELK1) was 1.16 fold enrichment (6-mer frequency, TF over GST control), the binding signal (GABPA) was 1.04 fold enrichment (6-mer frequency, TF over GST control) and the binding signal (ERG) was 1.27 fold enrichment (6-mer frequency, TF over GST control). The binding signal (ELF1) was 1.09 fold enrichment (6-mer frequency, TF over GST control), the binding signal (EHF) was 1.13 fold enrichment (6-mer frequency, TF over GST control) and the binding signal (SPIB) was 1.16 fold enrichment (6-mer frequency, TF over GST control). For the same sequence, the binding signal (ELK3) was 1.16 fold enrichment (6-mer frequency, TF over GST control), the binding signal (FEV) was 1.75 fold enrichment (6-mer frequency, TF over GST control) and the binding signal (ETV5) was 1.21 fold enrichment (6-mer frequency, TF over GST control). The binding signal (ELF4) was 1.16 fold enrichment (6-mer frequency, TF over GST control), the binding signal (ELK4) was 1.05 fold enrichment (6-mer frequency, TF over GST control) and the binding signal (ELF3) was 1.17 fold enrichment (6-mer frequency, TF over GST control). For the same sequence, the binding signal (ETV1) was 1.21 fold enrichment (6-mer frequency, TF over GST control), the binding signal (ERF) was 1.08 fold enrichment (6-mer frequency, TF over GST control) and the binding signal (ETV3L) was 1.14 fold enrichment (6-mer frequency, TF over GST control). For the same sequence, the binding signal (ETS2) was 1.17 fold enrichment (6-mer frequency, TF over GST control), the binding signal (SPDEF) was 1.08 fold enrichment (6-mer frequency, TF over GST control) and the binding signal (ETV3) was 1.14 fold enrichment (6-mer frequency, TF over GST control). The binding signal (ETV6) was 1.09 fold enrichment (6-mer frequency, TF over GST control).
